WNV NS2B-NS3 inh – WNV NS2B-NS3 proteinase inhibition; P06935; WNV NS2B-NS3 protease, fluorogenic substrate Ex360/Em465; hits give low values; z-score (no concentration beside the values); 65,000 compounds, 0.18% hits; AID 577; in the data active = z-score below about -3
Target sequence (P06935 1371-1501 limits assumed): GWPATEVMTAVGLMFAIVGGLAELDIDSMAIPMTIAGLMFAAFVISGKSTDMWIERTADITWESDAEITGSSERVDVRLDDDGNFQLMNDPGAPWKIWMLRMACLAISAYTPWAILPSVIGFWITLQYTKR
Target sequence (P06935 1502-1679 limits assumed): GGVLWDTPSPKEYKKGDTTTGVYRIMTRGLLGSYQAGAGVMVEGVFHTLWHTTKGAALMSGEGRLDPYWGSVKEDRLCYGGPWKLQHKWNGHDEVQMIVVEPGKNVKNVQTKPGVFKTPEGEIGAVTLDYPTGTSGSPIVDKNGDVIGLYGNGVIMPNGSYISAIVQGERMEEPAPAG
MMP-13 inhibitor – inhibitors of human MMP13; MMP-13 fTHP FRET cleavage, Mca fluorescence; inhibition, % at 4 µM; 65,000 compounds, 0.07% hits; AID 570;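 active = inhibition above the mean of compound-free control plate wells plus 3 SD, cut at about 14% in these data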;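 note: 0% = DMSO wells and 100% = wells with reference MMP-13 inhibitor after basal subtraction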
Cdc25B inh – human M-phase inducer phosphatase 2 inhibition; recombinant Cdc25B, OMFP fluorescence Ex485/Em525; inhibition, %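 (compounds tested at 10 µM final in the well)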; 65,000 compounds, 0.1% hits; AID 368; in the data active = inhibition above about 50%
Htt clearance – mutant huntingtin protein clearance. AID 853. 47,000 compounds, 0.42% hits. inhibition, % at 1.5 µM. HeLa Exon1htt(103Q)mCFP, aggregate imaging; zero = plate's median compound well;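 active = inhibition of aggregate fluorescence above about 70%, also judged a hit by eye on the cell image, limit read from the data, passing the limit was not always enough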;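 note: cells exposed to compound for three days before fixation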
DUSP1 inh – blocks human MKP-1 phosphatase activity; P28562; recombinant MKP-1, OMFP hydrolysis fluorescence; 65,000 compounds, 0.15% hits; inhibition, %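 (compounds tested at a single concentration somewhere between 10 and 100 µM)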;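 active = inhibition above about 50%, limit read from the data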;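 note: 0% = DMSO max control wells and 100% = wells with enzyme stopped by NaOH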
* hit, by the source's call; ? = inconclusive; . = no result given. Sampled rows, rich in hits. Any-hit rate of the full collection: about 0.62%.

SMILES | WNV NS2B-NS3 inh | MMP-13 inhibitor | Cdc25B inh | Htt clearance | DUSP1 inh
O=C(O)/C(=C1/OC(=O)c2ccccc21)c1ccccc1 | -0.23 | 9 | 2 | . | 22
CC(=O)CSc1nnc(-c2ccc(S(=O)(=O)N3CCC(C)CC3)cc2)o1 | . | . | . | 23 | .
Cn1nnc2cc(C(=O)N3CCN(c4ccccc4)CC3)ccc21 | -0.92 | -6 | -7 | 80* | 3
Cc1cccc(NC(=S)NC2CC3CCCC(C2)N3CC(C)C)c1 (stereo not given) | . | . | . | -41 | .
Cn1c2ccccc2c2nn(-c3ccccc3)c(=O)cc21 | -3.5* | -5 | 5 | . | -29
COC(=O)c1c(NC(=O)C2CC2)sc2c1CCCC2 | -3.6* | 0 | -6 | -24 | 9
CCOCc1nnc(NC(=O)c2ccc(OC)cc2)s1 | . | . | . | -14 | .
O=C(CCc1ccccc1)Nc1nc2n(n1)C(c1ccc(Cl)cc1)CC(=O)N2 (stereo not given) | -3.4* | -3 | -8 | 3 | 11
CC(=O)Nc1ccccc1-c1nc2ccccc2nc1OCC(=O)c1ccc2ccccc2c1 | . | . | . | 17 | .
CC(C)C[C@H](NC(=O)NC(C)C)C(=O)O | 0.86 | 4 | -1 | -4 | -11
COC(=O)c1c(CSc2ccc(C)c(C)c2)noc1C(=O)NCc1ccc(OC)cc1 | . | . | . | -43 | .
O=C(O)CCN1C(=O)c2ccccc2C1=O | -0.42 | -2 | 3 | ? | -5
O=S(=O)(c1ccc2ccccc2c1)N1CCC(c2nc(-c3ccncc3)no2)CC1 | . | . | . | 26 | .
O=C(CSc1nc2ccsc2c(=O)n1NC(=O)c1ccccc1)NCc1ccco1 | -1.5 | 6 | -11 | 70* | -3
COc1ccc2[nH]c(C(=O)O)c(NS(=O)(=O)c3ccc(Cl)s3)c2c1 | 0.48 | -2 | -3 | -31 | -24
Cc1csc(SCC(=O)NC(=O)NCc2ccccc2)n1 | 0.12 | 5 | -4 | 78* | 6
CC(C)(C)c1cc(NC(=O)CCSc2nnc3ccccn23)cc(C(C)(C)C)c1 | . | . | . | 18 | .
CC(C)c1ccc(C(=O)CC2(O)C(=O)N(CN3CCOCC3)c3ccccc32)cc1 (stereo not given) | . | . | . | -45 | .
CC(C)n1c(-c2cccnc2)nc2cnccc21 | -9.4* | -2 | 5 | . | -19
Cc1ccc(NC(=O)COC(=O)c2ccc3c(c2)NC(=O)C2CCCN32)cc1C (stereo not given) | -1.1 | -10 | 7 | . | 54*
COc1cc(OC)cc(C(=O)Nc2ccc(-n3cnnn3)c(C)c2)c1 | 2.4 | 0 | 1 | -83 | 8
Cc1c(NC(=O)Nc2ccc(Cl)cc2)c(=O)n(-c2ccccc2)n1C | 0.02 | 1 | -20 | . | 9
Cc1ccc2c(c1)N1C(=O)c3ccccc3C1C1=C(CC(C)(C)CC1=O)N2 (stereo not given) | . | . | . | -18 | .
O=C1CC(NCc2ccco2)C(=O)N1CCc1ccccc1 (stereo not given) | -0.7 | -3 | 53* | . | -6
COC(=O)c1ccc(-n2nnnc2SCC(=O)Nc2cc(OC)ccc2OC)cc1 | 0.47 | 4 | -9 | -28 | -25
SMILES | WNV NS2B-NS3 inh | MMP-13 inhibitor | Cdc25B inh | Htt clearance | DUSP1 inh
O=C(CSc1nc2c(cnn2-c2ccccc2)c(=O)[nH]1)c1ccc(Cl)cc1 | -0.24 | -2 | 35 | 21 | 56*
CC1Cc2ccccc2N1C(=O)CSc1nnnn1C(C)C (stereo not given) | . | . | . | 4 | .
Cn1c(=O)c2c(nc(CN3CCN(C(=O)c4ccco4)CC3)n2CCCc2ccccc2)n(C)c1=O | 0.54 | 17* | -3 | . | 12
O=C(OCCN1C(=O)c2ccccc2C1=O)c1cc(S(=O)(=O)N2CCOCC2)ccc1F | -3.1* | -1 | 0 | . | 19
O=C(c1ccco1)N1CCCN(C(=O)c2ccco2)CC1 | 1.3 | -2 | -10 | . | -4
Cc1cc(O)ccc1C1(c2ccc(O)cc2C)OC(=O)c2ccccc21 | . | . | . | 70* | .
Cc1ccc(C(=O)CCNc2ccc(Cl)cc2)o1 | . | . | . | 22 | .
COC(=O)C(C)Sc1nc2c(c(-c3ccc(OC)cc3)c1C#N)-c1ccccc1C2=O (stereo not given) | . | . | . | -29 | .
Cc1cc(C)c(C)c(/C=C(/C#N)C(N)=S)c1C | . | . | . | 77* | .
COc1ccc(N=CC2=C(O)CCCC2=O)cc1 | -4.2* | -2 | 4 | -17 | 3
Cc1ccc(S(=O)(=O)n2nc(OC(=O)c3cccs3)cc2N)cc1 | -6.4* | -4 | 3 | 64 | 2
CCNc1ccc2noc3c2c1C(=O)c1ccccc1-3 | . | . | . | 37 | .
O=C(Cc1ccccc1)NCc1nc2ccccc2[nH]1 | 0.92 | -1 | -7 | 88* | -3
CCc1ccccc1NS(=O)(=O)c1ccc2[nH]cc(C(=O)NCC3CCCO3)c(=O)c2c1 (stereo not given) | -0.67 | -5 | 19 | 94* | 10
CCOC(=O)c1c(C)sc(Sc2ccc(Cl)cc2[N+](=O)[O-])c1OC | . | . | . | -1 | .
O=C(/C=C/c1ccc(Cl)c([N+](=O)[O-])c1)NCc1cccnc1 | . | . | . | -62 | .
O=C(Nc1cccc(NC(=O)c2ccc(-c3ccc(Br)cc3)o2)c1)c1ccco1 | . | . | . | 18 | .
O=S(=O)(c1ccc(F)cc1)N(CCO)CC(O)Cn1c2ccccc2c2ccccc21 (stereo not given) | -4.1* | 3 | -7 | -6 | 23
CCn1c(O)c(C=NCCN2CCOCC2)sc1=S | -4.5* | -7 | 5 | . | 0
CC(NC(=O)CSc1nc2sc3c(c2c(=O)n1-c1ccccc1)CCCC3)c1ccccc1 (stereo not given) | . | . | . | 91* | .
COc1ccc(-c2c(=O)n(OCc3ccccn3)c3ccccc3[n+]2[O-])cc1OC | 1.1 | 1 | -4 | . | 3
CC1=CCC(Cc2nc3ccccc3o2)C1(C)C (stereo not given) | -0.48 | 7 | -1 | 77* | 4
COc1ccc(N2CCN(C(=O)c3cn(C)c(=O)c4c3c3ccccc3n4C)CC2)cc1 | -3.8* | -1 | -12 | 23 | 39
COc1cccc(Oc2cncnc2-c2ccc(OC)cc2O)c1 | -0.92 | 1 | -3 | 73* | -9
Cc1nn(-c2ccccc2)c(C)c1C(=O)OCC(=O)c1c(N)n(CC(C)C)c(=O)n(C)c1=O | 0.03 | 3 | -9 | . | 35
SMILES | WNV NS2B-NS3 inh | MMP-13 inhibitor | Cdc25B inh | Htt clearance | DUSP1 inh
Cc1cc(C)nc(N2CCCC(C(=O)NCC(c3ccccc3)c3ccccc3)C2)n1 (stereo not given) | . | . | . | 88* | .
CCOC(=O)CN1CC23C=CC(O2)C(C(=O)Nc2ccc(OC)cc2OC)C3C1=O (stereo not given) | -0.32 | 7 | -3 | -26 | -12
CCC1=NN=C(c2ccc(F)cc2)C(c2c[nH]c3ccccc23)N1O (stereo not given) | . | . | . | -10 | .
Cc1cc2ncn(S(=O)(=O)N3CCOCC3)c2cc1C | 0.86 | 3 | -8 | 70* | -4
CC1=C(C#N)C(=O)OC(C)(C)C1 | -8.2* | 4 | -20 | -34 | -19
Cc1onc(-c2ccccc2Cl)c1C(=O)Nc1ccc(-n2nncc2C(C)(C)C)cc1 | -1.4 | 7 | 66* | . | 2

From PubChem BioAssay
